Bioassay records: PubChem BioAssay, National Center for Advancing Translational Sciences (NCATS)
Tau fluor counter – Counterscreen qHTS for Inhibitors of Tau Fibril Formation, Fluorescence Polarization; 0.93% of 280,000 active; tau K18 P301L Alexa594 fluorescence, heparin fibrillization; AID 1463, 2008; Potency, µM (top dose mostly 57.7 µM), inactives show at the highest dose activity change, negative = decrease; note: potency is the fitted concentration of half-maximal effect; nearly all actives have a fitted effect of over 55% in size
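Human K18 P301L tau (15 uM unlabeled plus 0.24 uM Alexa 594-labeled, final) in 100 mM sodium acetate pH 7 was mixed with compound and 20 uM heparin and incubated 6 hr at 37 C.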
Tau ThT inhib – qHTS for Inhibitors of Tau Fibril Formation, Thioflavin T Binding; recombinant tau K18 P301L (four-repeat tau fragment), heparin-induced fibrillization, ThT fluorescence; Microtubule-associated protein tau (Homo sapiens), P10636; Potency, µM (titrated, usually from 57.4 µM), for the others: at the top dose activity, negative = inhibition, usual class: inhibitors; 2.1% of 270,000 active; note: potency is the fitted concentration of half-maximal effect; nearly all actives have a fitted effect of over 55% in size
Target sequence (P10636 561-689 P618L limits assumed): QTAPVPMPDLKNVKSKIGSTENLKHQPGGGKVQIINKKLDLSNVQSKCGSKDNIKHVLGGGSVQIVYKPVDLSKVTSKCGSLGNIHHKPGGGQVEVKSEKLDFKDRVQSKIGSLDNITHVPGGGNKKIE
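Heparin-induced (20 uM) aggregation of recombinant human K18 P301L tau, 15 uM unlabeled with 0.24 uM labeled, pH 7 acetate buffer, 6 hr at 37 C with compound. Fibrils quantified by 30 uM ThT fluorescence after 1 hr ambient incubation.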
Sfp PPTase inh – qHTS Assay for Inhibitors of Bacillus subtilis Sfp phosphopantetheinyl transferase (PPTase); 3.5% of 310,000 active; Biochemical Sfp PPTase activity, qHTS; Potency, µM, for inactives: largest response in the series, negative = inhibition, hits mostly inhibitors; 4'-phosphopantetheinyl transferase ffp (Bacillus subtilis), Q9F4F7;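 note: the enzyme is Sfp with the accession as filed and its product quenches rhodamine fluorescence; potency is the fitted concentration of half-maximal effect; 0% = enzyme reaction without inhibitor and -100% = no enzyme wells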
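Fluorescence-quenching assay with 15 nM Sfp, 5 uM rhodamine-CoA and 12.5 uM BHQ-2-labelled ybbR peptide in pH 7.6 Hepes/MgCl2 buffer. Enzyme was pre-incubated with compound for 15 min at room temperature. Rate was taken from the 30-min fluorescence change (525/598 nm).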
Tau fibril FP – qHTS for Inhibitors of Tau Fibril Formation, Fluorescence Polarization | Potency, µM (series often up to 57.7 µM), for the others: top-dose activity, negative = inhibition, actives largely listed as inhibitors | 0.39% of 280,000 active | K18 P301L tau heparin fibrillization, Alexa594 FP, 6 h | Microtubule-associated protein tau (Homo sapiens), P10636; note: potency is the fitted concentration of half-maximal effect; nearly all actives have a fitted effect of over 55% in size
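FP of Alexa 594-tau after heparin (20 uM) induction. Substrate: human K18 P301L, 15 uM unlabeled, 0.24 uM labeled. Buffer 100 mM sodium acetate pH 7. 6 hr, 37 C.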
Coupling enz – qHTS Assay for Inhibitors of Fructose-1,6-bisphosphate Aldolase from Giardia Lamblia: Coupling assay counterscreen; activity change, negative = inhibition, % at 58.2 µM, hits read low; 0.67% of 290,000 active; coupling enzyme system counterscreen, AmpLite Red fluorescence; in the data active = activity change below about -30%
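Counterscreen of the coupled detection system alone, without aldolase: glyceraldehyde-3-phosphate coupling enzymes plus AmpLite Red readout. Compounds at 57.5 uM final, 10 min RT preincubation, 20 min RT reaction, fluorescence 525/598 nm.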
Numbers without * were called inactive; ? = inconclusive; / = not tested or not shown; [ ] = dose if it differs, or a comment. Compounds with a hit are over-represented: about 5.2% of the library has one in this group of screens. Unless noted, calls come from the whole dose curve; as a rule, active = well fitted curve in the direction sought with a large enough effect; inconclusive = small, poorly fitted or top-dose-only effect, or another doubt; inactive = no such curve, though single readings can be large; an effect the other way counts as inactive or inconclusive. Unless noted, % is set by controls: 0 for no effect and ±100 for the full control effect.

SMILES | Tau fluor counter | Tau ThT inhib | Sfp PPTase inh | Tau fibril FP | Coupling enz
C=CCN1CCc2cccc3c2C1Cc1ccc(O)c(O)c1-3 (stereo not given) | 14µM*[quencher] | 14µM* | 45µM* | ? | /
COC(=O)NC/C=C\c1nc(CC/C=C\C(=O)O[C@H]2C[C@H]3CC(=O)O[C@@H](/C=C\CC(C)C)C[C@@H]4CC[C@H](C)[C@H](C[C@@H](OC)C[C@H](C2)O3)O4)co1 | 1%[11.6 µM] | 4%[11.5 µM] | 6% | 2%[11.6 µM] | -5
CNC(C)[C@@H](O)c1ccc(O)cc1 (stereo not given in full) | / | / | -2% | / | /
C[C@@H]1O[C@@H](O[C@H]2C[C@@H](O)[C@@]3(CO)[C@H]4[C@H](O)C[C@]5(C)[C@@H](C6=CC(=O)OC6)CC[C@]5(O)[C@H]4CC[C@@]3(O)C2)[C@@H](O)[C@H](O)[C@H]1O | / | / | 8% | / | /
N#CC(C#N)=Cc1ccc(C=C(C#N)C#N)cc1 | -21% | 20µM* | ? | ? | -23
COC(=O)/C=C/C(=O)N[C@@H]1CC[C@@]2(O)[C@H]3Cc4ccc(O)c5c4[C@@]2(CCN3CC2CC2)[C@H]1O5 | 3% | 5% | -3% | 1% | /
CN(C)c1ccc(/C=C/C=C2/C(=O)NC(=O)N(c3ccccc3)C2=O)cc1 | ? | 4µM* | 45µM* | ? | -8
O=C(O)CC1OCC=C2CN3CCC45C6=CC(=O)C(=O)C([N+](=O)[O-])=C6NC4C1C2CC35 (stereo not given) | ? | 7.1µM* | 14µM* | ? | -92*
CC(C)CC(N)C1(c2ccc(Cl)cc2)CCC1 (stereo not given) | -8% | -8% | 13% | 1% | -1
N#CC(C#N)=NNc1ccc(S(N)(=O)=O)cc1 | -27% | 10µM* | 4% | -9% | 7
O=C1NC(=O)N(Cc2ccc(F)cc2)C(=O)/C1=C\c1ccoc1 | -12% | -14% | -28% | -4% | 3
Cc1cccc(N2C(=O)/C(=C/c3ccc(CN(CCC#N)S(C)(=O)=O)o3)C(=O)NC2=S)c1 | -21% | 25µM* | 13µM* | ? | -1
CN1C(=O)C(=Cc2ccc(N3CCOCC3)o2)C(=O)N(C)C1=S | 0% | ? | 6% | 1% | -2
O=C1CC[C@@]2(O)C3Cc4ccc(O)c5c4C2(CCN3CC2CC2)[C@H]1O5 (stereo not given in full) | -7% | -8% | 13% | -5% | /
CC1CCN(S(=O)(=O)c2ccc(NN=C(C#N)C#N)cc2)CC1 | ? | 14µM* | 16% | -2% | 6
O=C1CC2OCC=C3CN4CCC56c7ccccc7N1C5C2C3CC46 (stereo not given) | / | / | -13% | / | -2
C=C1CCC(O)C/C1=C\C=C1/CCCC2(C)C1CCC2C(C)CCCC(C)C (stereo not given) | -26% | ? | 4% | -6% | 0
O=C1NC(=O)C(=Cc2ccc(-c3ccc(F)cc3O)o2)C(=O)N1 | / | / | 50µM* | / | 2
COc1ccc(CCn2c(NN=C3CCCCC3)nc3c2c(=O)[nH]c(=O)n3C)cc1 | ? | 28µM* | ? | ? | -26
Cc1c(O)c(=O)ccn1C | -9% | -13% | 56µM* | -10% | -1
O=C1C(=O)c2cccc3cccc1c23 | -1% | 0% | 10% | 10% | 6
COC(=O)[C@H]1C(=O)c2ccccc2O[C@@](C(=O)OC)(c2ccccc2)[C@@H]1c1ccccc1 | -11%[11.6 µM] | -8%[11.5 µM] | 10% | -1%[11.6 µM] | 1
COC(=O)CC1=C(C(=O)OC)C2(C(=O)Nc3c(C)cccc32)C(C#N)=C(N)O1 (stereo not given) | -9% | -9% | -5% | 2% | -38*
Cc1ccc(C(=O)N[C@@H](C)CN2C3=NC[C@H](Cc4ccccc4)N3C[C@H]2Cc2ccc(O)cc2)cc1Br | -14% | ? | 56µM* | 6% | 5
C/C(=N\Nc1ccccc1)c1c(O)[nH]c(=O)[nH]c1=O | 5% | / | -9% | 4% | 1
SMILES | Tau fluor counter | Tau ThT inhib | Sfp PPTase inh | Tau fibril FP | Coupling enz
CN1C(=O)/C(=C/C=C/c2ccco2)C(=O)NC1=S | ? | / | 13µM* | ? | -5
Nc1ncnc2c1ncn2[C@@H]1O[C@H](COP(=O)(O)CP(=O)(O)O)[C@@H](O)[C@H]1O | -10% | -2% | 12% | -9% | /
O=C1NC(=O)N(c2ccccc2F)C(=O)/C1=C/c1ccc(Oc2ccc([N+](=O)[O-])cn2)cc1 | -30% | ? | 50µM* | -16% | 4
Cc1cccc(N2C(=O)NC(=O)/C(=C/c3ccc([N+](=O)[O-])o3)C2=O)c1 | 2% | 0% | 13µM* | 4% | -36*
COc1ccc(N/N=C/c2c(O)n(-c3ccc(C)c(C)c3)c(=O)[nH]c2=O)cc1 | -25% | 18µM* | -25% | ? | 1
CN1CCN(c2ccc(NC(=O)Oc3ccccc3)cc2)CC1 | -12% | -19% | 8% | -2% | -1
CCOC(=O)c1c(-n2c(C)cc(/C=C3\C(=O)NC(=O)N(C)C3=O)c2C)sc2c1CCCC2 | -22% | ? | ? | -7% | 0
COc1ccc(S(=O)(=O)NCCc2sc3nc(-c4ccc(C)cc4)nn3c2C)cc1F | -25% | 1% | / | ? | /
CN1/C(=C\C=Nc2ccccc2)C(C)(C)c2ccccc21 | ? | ? | 79µM* | -12% | -9
O=C1NC(=O)C(=Cc2coc3ccc(O)cc3c2=O)C(=O)N1 | -14% | ? | 13µM* | -8% | 7
Cc1cc2c(cc(C(=O)N3CCC(C(=O)NC4CCCC4)CC3)n2Cc2c(F)cccc2Cl)o1 | -10% | ? | 50µM* | 4% | 2
CCCCNC(=O)Oc1c(Br)cc2sc(=O)oc2c1Br | ? | / | 11µM* | ? | 4
CCOc1ccc(N2C(=O)NC(=O)/C(=C\c3ccc(N4CCCCC4)o3)C2=O)cc1 | -3% | -3% | -7% | 4% | 3
C/C=C1/CN2CC[C@]34C(=C(C=O)[C@H]1C[C@@H]23)Nc1ccccc14 | 2% | -1% | ? | -2% | -22
COC1=CC(=O)O[C@H](/C=C/c2ccc3c(c2)OCO3)C1 | / | / | 18% | / | 5
CC(CNC(=O)c1ccc(CSc2nc3ccncc3n2Cc2ccc(F)cc2)cc1)c1ccccc1 (stereo not given) | ? | -10% | / | 8% | /
Cc1ccc(N2C(=O)NC(=O)/C(=C\C=C\c3ccco3)C2=O)cc1 | ? | / | ? | 13µM* | 2
C[C@@H]1C[C@H](C)C[C@H](C)[C@@H](O)CC(=O)O[C@H]([C@H]2CCC[C@H]2C(=O)O)C/C=C/C=C(/C#N)[C@H](O)[C@@H](C)C1 | / | / | 5% | / | -2
O=C1Nc2cc(Cl)c(Cl)cc2N2CCNC[C@H]12 | -12% | -15% | -22% | -4% | 4
O=C1CC2OCC=C3CN4CC[C@]56c7ccccc7N1[C@H]5[C@H]2C3C[C@H]46 (stereo not given in full) | -13% | -8% | 5% | 0% | 5
COC(=O)COc1ccc(C[C@@H](C)NC[C@H](O)c2cccc(Cl)c2)cc1 | / | / | -6% | / | -1
CCCCCCCCCCCCCC(=O)O[C@@H]1[C@@H](C)[C@@]2(O)[C@H](C=C(CO)C[C@]3(O)C(=O)C(C)=C[C@@H]23)[C@@H]2C(C)(C)C12OC(C)=O (stereo not given in full) | -8% | ? | 7% | 0% | /
